HEK293 tox: Cytotoxic Profiling in HEK 293 Cell Line of Diverse Libraries Using Quantitative High-Throughput Screening | Potency, µM (highest dose often 115 µM), usual class: inhibitors | HEK 293 viability, ATP luminescence (CellTiter-Glo), 48-72 h | 94,000 compounds, 6.6% hits; further: nearly all actives have a fitted effect of over 60% in size
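Pintool-delivered compounds were incubated with HEK 293 cells (250 cells/well) at 37 degree Celsius for 48 or 72 hr. ATP-dependent luminescence (CellTiter-Glo) then reported remaining viable cells.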
GPT2 inhibitor: Primary qHTS assay for inhibitors of Glutamate pyruvate transaminase 2 (GPT2); 100,000 compounds, 0.25% hits; Recombinant GPT2, coupled pyruvate oxidase/HRP Amplex Red fluorescence; Potency, µM (highest dose often 57.7 µM), usual class: inhibitors; further: nearly all actives have a fitted effect of over 60% in size
Target sequence (Q8TD30 whole entry, looked up): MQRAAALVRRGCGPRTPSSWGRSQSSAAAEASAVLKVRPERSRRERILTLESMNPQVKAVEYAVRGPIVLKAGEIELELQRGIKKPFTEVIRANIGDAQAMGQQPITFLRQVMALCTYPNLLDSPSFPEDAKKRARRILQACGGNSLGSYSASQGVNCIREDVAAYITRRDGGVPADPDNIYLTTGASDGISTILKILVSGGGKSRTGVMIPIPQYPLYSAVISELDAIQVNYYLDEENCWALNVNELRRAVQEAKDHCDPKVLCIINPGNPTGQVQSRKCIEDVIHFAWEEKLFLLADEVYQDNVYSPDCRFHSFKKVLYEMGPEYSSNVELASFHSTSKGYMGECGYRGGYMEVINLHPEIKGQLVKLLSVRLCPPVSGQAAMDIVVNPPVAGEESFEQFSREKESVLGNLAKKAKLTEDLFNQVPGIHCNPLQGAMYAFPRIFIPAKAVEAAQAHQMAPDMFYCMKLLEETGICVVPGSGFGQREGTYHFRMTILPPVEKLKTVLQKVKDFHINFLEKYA
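Fluorescence read-out: pyruvate from GPT2 turnover coupled to pyruvate oxidase, HRP and Amplex Red (0.2mM ThPP, 0.2U/mL PO and HRP, 50uM Amplex final). Substrates 250uM a-KG, 2mM L-alanine; enzyme 10ng/uL; 30 min RT.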
FLuc inh: Firefly luciferase inhibition profiling of diverse chemical library using quantitative high-throughput screening; purified P. pyralis luciferase, luminescence, biochemical; Potency, µM (highest dose often 115 µM), usual class: inhibitors; 76,000 compounds, 2.5% hits; Luciferin 4-monooxygenase (Photinus pyralis), P08659; further: nearly all actives have a fitted effect of over 65% in size
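Cell-free enzyme assay, 10nM P. pyralis luciferase, luciferin and ATP each at 10uM. Inhibition profiled over a 6-point titration, read as luminescence.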
NPR1 antag: Natriuretic polypeptide receptor (hNpr1) antagonism - Primary qHTS. HEK293 hNpr1 GloSensor cGMP, ANP-stimulated luminescence. 76,000 compounds, 1.6% hits. Potency, µM (highest dose often 46.3 µM), usual class: inhibitors. Atrial natriuretic peptide receptor 1 (Homo sapiens), P16066; calls by dose curve; further: nearly all actives have a fitted effect of over 60% in size
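HEK293 cells stably expressing human Npr1 and cGMP GloSensor pGS-40F, loaded 2 h with 2% GloSensor reagent, given compound 30 min at room temperature. Luminescence read before and 20 min after 0.1 nM hNppA.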
3T3 cytotox: Cytotoxic Profiling in NIH 3T3 Cell Line of Diverse Libraries Using Quantitative High-Throughput Screening; 94,000 compounds, 4.3% hits; Potency, µM (doses to about 96.7 µM), usual class: inhibitors; NIH 3T3 viability, CellTiter-Glo ATP luminescence, 48-72 h; further: nearly all actives have a fitted effect of over 55% in size
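NIH 3T3 cells at 400 cells/well received 23 nL of compound by pintool and were incubated 48 or 72 h at 37 °C. Viability was read as ATP-coupled CellTiter-Glo luminescence.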
Of the large screens only hits and unclear results are named; the others gave an inactive call; ! = not active in a repeat. Hits are enriched below; roughly 10% of the tested compounds scored in any of these assays. Unless noted, the call rests on the fitted dose curve; in most records, active means well fitted curve in the direction sought with a large enough effect; inconclusive means small, poorly fitted or top-dose-only effect, or another doubt; inactive means no such curve, though single readings can be large; an effect the other way counts as inactive or inconclusive.

COCc1nc(C2CCN(C(=O)NC3CCCCC3)C2)no1 (stereo not given)	none
O=C(C1=CCN2c3c(cccc31)OC[C@H]2CN1CCOCC1)c1cccc2ccccc12	none (no result: HEK293 tox, FLuc inh, NPR1 antag, 3T3 cytotox)
CC(=O)Nc1ccc(C2(C(=O)N(C)Cc3ccccc3)CCCCC2)cc1	HEK293 tox 50µM, 3T3 cytotox inconclusive
O=C(CCc1ccccc1)N1C[C@@H](CO)[C@@H]2Oc3ccc(Cl)cc3[C@@H]21	HEK293 tox 79µM, 3T3 cytotox inconclusive (no result: GPT2 inhibitor, FLuc inh, NPR1 antag)
O=C(c1ccsc1)N1CCC2(CC1)NC(=O)N(Cc1cccc(Cl)c1)C2=O	HEK293 tox inconclusive, NPR1 antag inconclusive, 3T3 cytotox 28µM
O=C(Cc1cccc(Cl)c1)NC1CCN(c2nc3ncccc3o2)CC1	HEK293 tox inconclusive, 3T3 cytotox inconclusive
CC(C)CCNC(=O)c1c(OCC2CC2)cc(=O)n2c1CCCCC2	HEK293 tox inconclusive, 3T3 cytotox 35µM
COc1cccc(CN2CCc3c(cc(C(=O)Nc4cc(OC)cc(OC)c4)n3C)C2)c1	HEK293 tox inconclusive, FLuc inh inconclusive, 3T3 cytotox inconclusive
Cc1cc2cc(-c3c(C)noc3C)nc(-c3ccccc3)c2o1	HEK293 tox inconclusive, 3T3 cytotox inconclusive
Cc1ccccc1NC(=O)c1cc2n(n1)CC(c1ccc(Cl)cc1)OC2 (stereo not given)	HEK293 tox inconclusive, NPR1 antag inconclusive, 3T3 cytotox inconclusive
COc1ccc(C(=O)N[C@@H]2CN(C(=O)Nc3ccccc3)CCC[C@H]2O)cc1	HEK293 tox inconclusive, 3T3 cytotox inconclusive
CC(C)CNC(=O)c1csc(-c2cccc(OC(C)C)c2)n1	HEK293 tox 39.8µM, 3T3 cytotox inconclusive
Cc1nc(N2CCC(C(=O)NCc3ccc4c(c3)OCO4)CC2)cc(C(F)(F)F)n1	HEK293 tox inconclusive, FLuc inh 89µM, NPR1 antag inconclusive, 3T3 cytotox inconclusive
O=C(CN1CC2CC(C1)[C@H]1CCCC(=O)N1C2)NCc1cccs1 (stereo not given in full)	none
CCOCCNC(=O)C1CCCN1Cc1cccc(-c2ccc(C)c(Cl)c2)c1 (stereo not given)	HEK293 tox inconclusive, 3T3 cytotox 14.1µM (no result: GPT2 inhibitor, FLuc inh, NPR1 antag)
CCn1c2c(c(=O)n1Cc1ccccc1)CCN(C(=O)c1cccc(C#N)c1)C2	3T3 cytotox inconclusive
COc1cccc(NC(=O)C2CN(C3CCCC3)C(=O)N2)c1 (stereo not given)	none (no result: FLuc inh, NPR1 antag)
Cc1nc(C)c(C(=O)N2CCCCCCN(C)C(=O)[C@@H]3CCC[C@@H]32)s1	none
CNC(=O)[C@@H]1C[C@H](n2cc(CNC(=O)Nc3cccc(Cl)c3)nn2)CN1	none
O=C1CC(c2ccccc2)N(C(=O)CNC(=O)c2[nH]nc3c2COc2ccccc2-3)CCCCCN1 (stereo not given)	HEK293 tox 32µM, 3T3 cytotox inconclusive
Cc1ccc(NC(=O)c2ccc(CN3C(=O)NC4(CCOCC4)C3=O)cc2)cc1	HEK293 tox inconclusive, FLuc inh 16µM
CC(=O)N(C)CCc1noc(C2CN(C(=O)COc3ccccc3)C2)n1	none
CN(C(=O)c1cc(-c2cc(Cl)cc(Cl)c2)nc2c1cnn2C)c1ccccc1	HEK293 tox 40µM, 3T3 cytotox inconclusive (no result: GPT2 inhibitor, FLuc inh, NPR1 antag)
COc1cc(OC)cc(C(=O)N2CCC3(C2)NC(=O)N(Cc2ccc(Cl)cc2)C3=O)c1 (stereo not given)	HEK293 tox inconclusive, 3T3 cytotox inconclusive
Cc1ccc(-c2cccc(CN3CCCC(NC(=O)Nc4ccccc4F)C3)c2)cc1Cl (stereo not given)	HEK293 tox 17.8µM, 3T3 cytotox 28.2µM (no result: FLuc inh, NPR1 antag)
O=C(c1cccs1)N1CCc2[nH]nc(-c3cccc(F)c3)c2C1	HEK293 tox 28µM, 3T3 cytotox inconclusive
COc1ccccc1CN1CCC(N2C(=O)c3c(c(C)nn3-c3ccccc3)C2C2CC2)CC1 (stereo not given)	none (no result: GPT2 inhibitor, FLuc inh, NPR1 antag)
Cc1ccccc1C(=O)NC1CCN(Cc2cccc(-c3cccs3)c2)CC1	HEK293 tox inconclusive, 3T3 cytotox inconclusive (no result: FLuc inh, NPR1 antag)
COc1ccc(NC(=O)c2ccc(Cn3ccn4nc5c(c4c3=O)CCCC5)cc2)cc1OC	HEK293 tox inconclusive, 3T3 cytotox inconclusive
COCCn1c(C)cnc1CC1CCCN(Cc2ccc(C#N)cc2)C1 (stereo not given)	HEK293 tox inconclusive, 3T3 cytotox inconclusive (no result: FLuc inh, NPR1 antag)
CN(C)c1ccc(CNC2(Cc3cc(-c4ccccc4)on3)COC2)cc1	HEK293 tox 89µM
Cc1ccc(-c2cccc(CN3CCCC3C(=O)NCc3ccccc3Cl)c2)cc1Cl (stereo not given)	HEK293 tox 45µM, 3T3 cytotox inconclusive (no result: GPT2 inhibitor, FLuc inh, NPR1 antag)
COc1ccc(CN2Cc3cc(NC(=O)Cc4ccc(F)cc4)ccc3OC(C)C2=O)cc1 (stereo not given)	HEK293 tox 40µM, 3T3 cytotox inconclusive
CC(=O)NC[C@H]1CCN(C(=O)c2cncc(Br)c2)C[C@H]1N(C)C	none
COc1cccc(CN2C(=O)OC3(CCN(C(=O)C4CCC4)CC3)C2(C)c2cccnc2)c1 (stereo not given)	3T3 cytotox inconclusive
CCN(CC)Cc1cnc2c(C(=O)NCc3nc(C)cs3)cnn2c1	none
CCOc1ccccc1C1NC(=O)N(CC(=O)Nc2cccc(OC)c2)C2=C1C(=O)OC2 (stereo not given)	none
FC(F)(F)c1cc(Nc2cnc3ccc(N4CCOCC4)nn23)ccc1Cl	HEK293 tox 79.4µM, GPT2 inhibitor inconclusive, NPR1 antag inconclusive, 3T3 cytotox inconclusive
O=C(Nc1cccc(F)c1)[C@@H]1C[C@@H](c2cccc(C(F)(F)F)c2)N(CC2CCOCC2)C1	HEK293 tox 22.4µM, 3T3 cytotox 20µM
Cc1cccc(C2CN(C)CCc3c2cc(O)c(O)c3Cl)c1 (stereo not given)	GPT2 inhibitor 7.1µM (no result: HEK293 tox, FLuc inh, NPR1 antag, 3T3 cytotox)
CCC(CC)NC(=O)c1ccc2c(c1)N(S(C)(=O)=O)CC2	none
Cc1ccc(Nc2ccnc(N3CCC(C(=O)NCc4ccc(F)cc4)CC3)n2)cc1	HEK293 tox inconclusive, 3T3 cytotox inconclusive (no result: FLuc inh, NPR1 antag)
O=C1CC2(CCN(Cc3ccsc3)CC2)Oc2ccccc21	HEK293 tox inconclusive, FLuc inh 45µM, 3T3 cytotox inconclusive
O=C1NC(C(=O)NCc2ccccc2)Cn2cccc21 (stereo not given)	none
COc1cc(CNC(=O)C2Cn3cccc3C(=O)N2CC(C)C)cc(OC)c1 (stereo not given)	none
COc1ccc(C(=O)NC2CCN(c3ccnc4ccnn34)C2)cc1 (stereo not given)	HEK293 tox 50µM, 3T3 cytotox inconclusive (no result: FLuc inh, NPR1 antag)
Clc1ccc2nc(N3CCC(NC4CCSC4)CC3)sc2c1 (stereo not given)	HEK293 tox inconclusive, GPT2 inhibitor inconclusive, FLuc inh 35µM, NPR1 antag 11µM
CCn1c(=O)c2c(cc(C)n2C)n(CC(=O)Nc2cc(OC)cc(OC)c2)c1=O	none

Assay outcomes (PubChem BioAssay)
